# Source: PubChem BioAssay AID1851 (National Center for Advancing Translational Sciences (NCATS), 2009)
# Among all 16,000 compounds or so, about 5,700 (36%) were called active. Not shown: some 24% with an inconclusive outcome. Some of the results follow. Values without a mark were called inactive. Calls come from the whole dose curve; as a rule, active = well fitted curve in the direction sought with a large enough effect; inconclusive = small, poorly fitted or top-dose-only effect, or effect the other way; inactive = no such curve, though single readings can be large or run the other way.
# Target: Cytochrome P450 1A2 (Homo sapiens) (UniProt P05177)
# Sequence (P05177 whole entry, looked up): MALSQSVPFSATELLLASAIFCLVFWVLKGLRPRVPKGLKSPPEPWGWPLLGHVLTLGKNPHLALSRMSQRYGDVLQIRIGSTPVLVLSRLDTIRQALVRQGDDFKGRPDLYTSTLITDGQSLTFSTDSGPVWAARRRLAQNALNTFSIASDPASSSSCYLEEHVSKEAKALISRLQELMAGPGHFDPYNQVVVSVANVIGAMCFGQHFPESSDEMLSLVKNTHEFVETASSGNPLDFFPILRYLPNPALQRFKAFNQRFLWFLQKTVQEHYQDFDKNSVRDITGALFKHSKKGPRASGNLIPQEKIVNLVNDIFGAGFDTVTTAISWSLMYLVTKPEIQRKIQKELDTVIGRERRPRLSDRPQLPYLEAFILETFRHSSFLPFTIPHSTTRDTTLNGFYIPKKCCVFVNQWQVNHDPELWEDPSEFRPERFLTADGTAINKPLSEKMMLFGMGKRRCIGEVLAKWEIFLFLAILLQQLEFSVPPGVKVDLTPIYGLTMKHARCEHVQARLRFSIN
# Assay: Cytochrome panel assay with activity outcomes
# Conditions: recombinant CYP, pro-luciferin dealkylation, luminescence, p450-cyp1a2; series mostly up to 57.1 µM
# Description: The P450 gene superfamily is involved in the metabolism and clearance of xenobiotics. This assay used various human CYP P450 isozymes to measure the dealkylation of various pro-luciferin substrates to luciferin. The luciferin is then measured by luminescence after the addition of a luciferase detection reagent. Pro-luciferin substrate concentration in the assay was equal to its KM for its CYP P450 isozyme. Inhibitors and some substrates limit the production of luciferin, and decrease measured luminescence.
# NCGC Assay Protocol Summary:
# 1, Reagent, 2 uL, Isozyme and Pro-Luciferin
# 2, Library compounds, 23 nl, 40 uM to 0.24 nM dilution series
# 3, Controls, 23 nl, Isozyme specific inhibitor
# 4, Reagent, 2 uL, NADPH regeneration solution
# 5, Incubation time, 60 min, Isozyme specific temperature
# 6, Reagent, 4ul, Detection reagent
# 7, Incubation time, 20 min, Isozyme specific temperature
# 8, Detection, 1 sec, ViewLux luminescent read
# The luciferase-based P450-GloTM Screening Systems were obtained from Promega (Madison, WI) for CYP 1A2 (V9770), CYP 2C9 (V9790), CYP2 C19 (V9880), CYP 2D6 (V9890), and CYP 3A4 Luciferin-PPXE (V9910) and were adapted for 1,536-well microplates and an automated protocol. The control compounds furafylline for 1A2 (F124), sulfaphenazole for CYP 2C9 (S0758), ketoconazole for CYP 2C19 (K1003), quinidine for 2D6 (Q3625), and ketoconazole for 3A4 (K1003) were purchased from Sigma Aldrich (St. Louis, MO). Recombinant P450 enzymes were obtained from baculovirus constructs expressed in insect cells (BD/Gentest).
# Medium-binding white solid Kalypsys plates used. Mixtures kept on ice. 1A2: 10 nM 1A2, 100 uM Luc-ME, 100 mM KPO4; 2C9: 10 nM 2C9, 100 uM Luc-H, 25 mM KPO4; 2C19: 5 nM 2C19, 10 uM Luc-H EGE, 50 mM KPO4; 2D6: 5 nM 2D6, 30 uM Luc-ME EGE, 100 mM KPO4; 3A4: 10 nM, 25 uM Luc-PPXE. All amounts are reflected in their final concentration, working concentration is 2x.
# NADPH regeneration solution: 1.3 mM NADP+, 3.3 mM glucose-6-phosphate, 3.3 mM MgCl2, 0.4 U/mL glucose-6-phosphate dehydrogenase for all isozymes, 200 mM KPO4 for 3A4. Mixture prepared at RT but kept on ice during automated run.
# RT incubation in auxilliary plate hotel for 1A2, 2D6, and 3A4; 37C for 2C9 and 2C19.
# Keywords: P450, CYP1A2, CYP2C19, CYP2C9, CYP2D6, CYP3A4, Luciferase, MLSMR, MLSCN, NIH Roadmap, qHTS, NCGC
# % is set by controls: 0 for no effect and ±100 for the full control effect.
Structure (SMILES),AC50,"activity, negative = inhibition"
O=C(Nc1ccc2c(c1)OCCO2)c1cc2sccc2n1Cc1ccc(F)cc1,4470 nM (active),
Nc1ccc(S(=O)(=O)c2ccc(NC(=O)c3cccnc3)cc2)cc1,,-21.1% [at 2.29 µM]
COc1c(NC(C)=O)c2ccccc2c2ccccc12,398 nM (active),
CSc1nc(-c2ccc(C)cc2)[nH]c1S(=O)(=O)c1ccccc1,14100 nM (active),
C/C=C\C[C@H](C)[C@H](O)[C@H]1C(=O)N[C@@H](CC)C(=O)N(C)CC(=O)N(C)[C@@H](CC(C)C)C(=O)N[C@@H](C(C)C)C(=O)N(C)[C@@H](CC(C)C)C(=O)N[C@@H](C)C(=O)N[C@@H](C)C(=O)N(C)[C@@H](CC(C)C)C(=O)N(C)[C@@H](CC(C)C)C(=O)N(C)[C@@H](C(C)C)C(=O)N1C,inactive,
Cc1ccc2nc(/C(C#N)=C\c3ccc(OC(=O)c4cccs4)cc3)[nH]c2c1,2510 nM (active),
COc1cccc(-c2nc(NCc3ccccc3)c3ccccc3n2)c1,3160 nM (active),
Oc1ccc(Cl)cc1Cc1cc(Cl)cc(Cc2cc(Cl)ccc2O)c1O,,-23.8% [at 2.29 µM]
N[C@@H](CSC(=O)c1ccccc1)C(=O)O,,-14.7% [at 11.4 µM]
Cc1cccc(CNc2cc(-c3ccccc3Cl)ncn2)c1,3160 nM (active),
CN(C)C(=O)/N=N\C(=O)N(C)C,inactive,
O=C(O)c1cccnc1C(=O)O,inactive,
CCN(CC)C[C@@H](O)CN1CCCCc2nc(C)c(C)cc21,,-9.64% [at 11.4 µM]
CC(=O)OC[C@@H]1O[C@H](CCO/N=C(\C)CCN2CCCc3nc(C)c(C)cc32)C=C[C@@H]1OC(C)=O,,-5.74% [at 11.4 µM]
Cn1c(CCNC(=O)c2ccccc2Cl)n[nH]c1=S,inactive,
Cc1cccc(N(CC(=O)N2CCOCC2)S(C)(=O)=O)c1,inactive,
Cc1cccc(N/C(=N\S(=O)(=O)c2ccccc2)C(F)(F)F)c1,14100 nM (active),
COc1ccc(C[C@H](N)C(=O)N[C@@H]2[C@H](O)[C@H](n3cnc4c(N(C)C)ncnc43)O[C@@H]2CO)cc1,inactive,
O=C(c1ccncc1)N1CCC[C@@]2(CCN(c3ncccn3)C2)C1,inactive,
Cc1ccc(OCc2ccc(C(=O)Nc3nccs3)o2)cc1C,631 nM (active),
COC(=O)[C@@H]1C[C@H]1[C@@H](NC(=O)Oc1ccc(F)cc1)c1ccccc1,3160 nM (active),
COC(=O)c1c(-c2cc(OC)c(OC)c(OC)c2)c2ccnc(OCc3ncccn3)c2c(=O)n1Cc1ccnc(C)c1,inactive,
Cc1ccc(NCCC(=O)c2ccc(Cl)cc2)cc1C,631 nM (active),
CCOC(=O)N/N=C/c1ccc(F)cc1,11200 nM (active),

Structure (SMILES),AC50,"activity, negative = inhibition"
COc1ccc(NC(=O)c2ccc3c(=O)n(Cc4ccco4)c(=S)[nH]c3c2)c(OC)c1,794 nM (active),
N/N=C1/CC(=O)NC(=O)N1,631 nM (active),
O=C(Nc1cccnc1)c1ccc2snnc2c1,63.1 nM (active),
COc1ccc(Sc2ccc(NC(=O)c3ccccc3Cl)cc2C#N)cc1,inactive,
O=C(CCN1C(=O)C2C3C=CC(C3)C2C1=O)Nc1ccc2ncccc2c1 (stereo not drawn),inactive,
CC12c3ccccc3C(c3ccccc31)C1C(=O)N(Cc3cccnc3)C(=O)C12 (stereo not drawn),inactive,
COc1cc(N2CCOCC2)ncn1,inactive,
Fc1ccc2nc3[nH]c4ccccc4c3nc2c1,1000 nM (active),
CC(=O)OCC(=O)[C@@]1(O)[C@H](C)C[C@@H]2[C@H]3CCC4=CC(=O)C=C[C@]4(C)[C@]3(F)[C@@H](O)C[C@@]21C,,-5.82% [at 25.6 µM]
C1CCN(CC[C@@H]2CCCCN2)CC1,,-7.33% [at 11.4 µM]
CC(=NCCN1CCN(C(=S)Nc2ccccc2)CC1)C1=C(O)CC(C)(C)CC1=O,inactive,
C[C@H](NC(=O)c1ccc(Cl)c(Cl)c1)c1ccc(-c2ccccc2)cc1,631 nM (active),
CC(=O)c1cc2ccccc2oc1=O,200 nM (active),
COC(=O)N1CCC2(CC1)CN(C(c1ccccc1)c1ccccc1)C2,inactive,
Cc1cc(C)n(-c2nc(NCC(C)O)c3c4c(sc3n2)COC(C)(C)C4)n1 (stereo not drawn),8910 nM (active),
CC(C)SC(=N)N,inactive,
COc1cccc(-c2nc(Nc3ccncc3)c3ccccc3n2)c1,794 nM (active),
Cc1nc2cnc(N3CCNCC3)nc2n(Cc2ccc(F)cc2)c1=O,12600 nM (active),
O=C(N=NC(=O)c1ccc2c(O)n(C3CCCCC3)c(O)c2c1)c1cccnc1,inactive,
O=[N+]([O-])c1ccc(S(=O)(=O)Cc2ccccc2)c2nonc12,,-5.25% [at 2.29 µM]
O=C1CCCCCC1C1(O)C(=O)Nc2ccc(Br)cc21 (stereo not drawn),inactive,
c1ccc2sc(SCCSc3nc4ccccc4s3)nc2c1,794 nM (active),
CN(C)C(=O)c1ccc(-c2ccc3ncnc(N4CCOCC4)c3c2)cc1,inactive,
CCN1C(=O)[C@H]2[C@H]3[C@H](O)[C@H](O)C/C(=N/OC[C@@H](O)[C@H]4O[C@H]5OC(C)(C)O[C@H]5[C@@H]4O)[C@@H]3CC[C@@H]2C1=O,,-1.85% [at 11.4 µM]
